Several values for one entry are separate records, joined by “and”; a condition that tells them apart may be missing. Equal values may be shown once. Activity calls are given as the source filed them. Unless noted, no stated cut-off is given here; in the data, active means parasite load remaining mostly below about 12% (no sharp cut-off); inactive means mostly above about 10%.
Tests used:
[1] = hESC survival regulators, cell-based (AID 493140; call rule not given here;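 further: cells exposed to compounds for four days before counting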); conditions: human embryonic stem cell survival screen; stronger effect = higher value
[2] = liver-stage malaria parasite growth inhibition, primary screen, cell-based, HepG2, luciferase luminescence, HepG2 viability (AID 624349);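 further: 100% = mean of DMSO negative control wells on the same plate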; conditions: P. berghei liver stage in HepG2, luciferase luminescence, concentration not given here; parasite load remaining: stronger effect = lower value; viability: measured here: HepG2 viability without parasites
[3] = stimulators of nuclear beta-catenin in C2C12, primary screen, imaging, WNT3A-conditioned medium, mouse C2C12, NPC library (AID 1117326; in the data active means nuclear beta-catenin stimulation mostly above about 4.2%, no sharp cut-off; inactive means mostly below about 10%); conditions: stronger effect = higher value
[4] = stimulators of insulin release from INS-1E, primary screen, cell-based, 5 mM glucose, NPC library (AID 1117329;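 active means compound raises insulin release from rat beta cells at 5 mM glucose, no numeric limit stated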); conditions: rat INS-1E insulin secretion, at 10 µM, stronger effect = higher value
[5] = growth inhibition of GSK3B-pretreated HCT116 cells – cell-based, CellTiter-Glo, 0.2 to 20 µM (AID 1117336;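 active means compounds lowering colon cancer cell viability after pretreatment blocking the GSK3B kinase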); conditions: HCT116 viability after GSK3B inhibitor, at 20 µM, stronger effect = higher value
[6] = inhibition of endothelial tube formation, primary screen, imaging, VEGF stimulated, CD31 staining, tube area, NPC library (AID 1117340;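 active means compound that reduces growth-factor-driven endothelial tube area in a mixed cell culture, no cutoff stated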); conditions: VEGF-stimulated ADSC/ECFC co-culture, at 10 µM, stronger effect = higher value
[7] = glucagon-like peptide 1 release enhancers, primary assay, NCI-H716 cell line, NPC library (AID 1117341;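 active means compound raises GLP1 secretion from the human gut endocrine cells, with no numeric limit stated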); conditions: NCI-H716 cells, at 10 µM, stronger effect = higher value
[8] = HCT116 colon cancer cell growth inhibition, primary screen, CellTiter-Glo luminescence, NPC library (AID 1117342;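 active means compounds that lower survival of HCT116 colon cancer cells in the luminescence readout, no numeric limit stated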); conditions: at 20 µM (top of the series)
[9] = CellTiter-Glo luminescent readout of SW480 viability loss, NPC library primary (AID 1117343;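 active means compounds that lower viability of the colon cancer cells in the luminescence readout, with no numeric limit stated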); conditions: CellTiter-Glo luminescence; at 20 µM (top of the series)
[10] = decreased DLD-1 cellular survival, CellTiter-Glo luminescent readout, NPC compound collection, primary HTS (AID 1117346;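 active means compounds that lower survival of DLD-1 colon cancer cells in the luminescence readout, no cutoff given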); conditions: DLD-1 viability, CellTiter-Glo luminescence; at 20 µM (top of the series)
[11] = biological target: 6-phosphogluconate dehydrogenase, decarboxylating (Homo sapiens) (UniProt P52209); assay: 6PGD enzyme inhibitors, primary screen, biochemical, human, recombinant enzyme, NADPH absorbance (AID 1159550;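 active means at least 20% inhibition of 6-phosphogluconate dehydrogenase activity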); conditions: recombinant 6PGD, NADPH absorbance 341 nm; at 10 µM; stronger effect = higher value
Sequence of 6-phosphogluconate dehydrogenase, decarboxylating (Homo sapiens) (P52209 whole entry, looked up): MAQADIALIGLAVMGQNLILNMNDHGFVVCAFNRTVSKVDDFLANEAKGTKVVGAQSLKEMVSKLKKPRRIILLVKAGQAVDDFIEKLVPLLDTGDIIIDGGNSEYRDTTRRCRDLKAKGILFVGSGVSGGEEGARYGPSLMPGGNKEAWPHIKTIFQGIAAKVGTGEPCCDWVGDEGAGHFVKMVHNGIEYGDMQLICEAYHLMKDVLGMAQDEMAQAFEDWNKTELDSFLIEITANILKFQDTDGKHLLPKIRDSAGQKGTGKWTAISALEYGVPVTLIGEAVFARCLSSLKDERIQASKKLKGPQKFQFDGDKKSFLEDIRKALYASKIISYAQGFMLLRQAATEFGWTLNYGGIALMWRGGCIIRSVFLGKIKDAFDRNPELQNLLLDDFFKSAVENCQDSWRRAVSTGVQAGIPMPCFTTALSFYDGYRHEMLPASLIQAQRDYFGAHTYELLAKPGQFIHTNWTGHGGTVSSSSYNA

[12] = differential killing of epithelial or mesenchymal cells, primary screen, imaging, PC-3E GFP, TEM4-18 mCherry, co-culture (AID 1345086;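 active means compounds killing one labelled cell type while sparing the other, by normalised counts and ratio limits, not self-fluorescent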;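 on all read-outs here: cells exposed to compound for 72 h before imaging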;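 on red/green cell ratio (normalised): normalised mesenchymal count divided by normalised epithelial count so high means epithelial killing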); conditions: imaging cell counts, at 1 µM; for red/green cell ratio (normalised): actives lie on both sides
[13] = system: Aerobactin synthetase IucA (Klebsiella pneumoniae hvKP1); assay: Biochemical IucA enzyme inhibition primary screen of the Spectrum library (AID 1346200; call rule not given here;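 further: 100% = wells without compound and 0% = wells lacking enzyme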); conditions: malachite green pyrophosphate, A620, at 8 µM, stronger effect = lower value
[14] = sensitizers of A549 cells to miR-34 induction, primary screen, imaging, A549 dox-inducible miR-34, nuclei and caspase counts (AID 1347080;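 active means compounds whose cell count with miR-34 switched on is under 0.7 times the count with it off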); conditions: A549 miR-34 inducible, Hoechst nuclei count, 48 h
[15] = survival rescue of mitochondrial mutant cells in low glucose, primary screen, MELAS cybrids, Rieske KO mouse fibroblasts, CellTiter-Glo (AID 1508586;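 active means mean z-score across replicates of 1.96 or higher in either the MELAS or the Rieske mutant cell line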;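 further: z relative to plate mean and SD of compound and empty wells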)
[16] = biological target: NAD(+) hydrolase SARM1 (Homo sapiens) (UniProt Q6SZW1); assay: SARM1 TIR NADase inhibitors, cell lysate, NAD-Glo luminescence (AID 1508614;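 active means compound whose remaining NAD level is above about 45 nM, limit read from the data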); conditions: SAM-TIR HEK293T lysate NADase, at 1 µM, stronger effect = higher value
Sequence of NAD(+) hydrolase SARM1 (Homo sapiens) (Q6SZW1 whole entry, looked up, the tested form may be a part): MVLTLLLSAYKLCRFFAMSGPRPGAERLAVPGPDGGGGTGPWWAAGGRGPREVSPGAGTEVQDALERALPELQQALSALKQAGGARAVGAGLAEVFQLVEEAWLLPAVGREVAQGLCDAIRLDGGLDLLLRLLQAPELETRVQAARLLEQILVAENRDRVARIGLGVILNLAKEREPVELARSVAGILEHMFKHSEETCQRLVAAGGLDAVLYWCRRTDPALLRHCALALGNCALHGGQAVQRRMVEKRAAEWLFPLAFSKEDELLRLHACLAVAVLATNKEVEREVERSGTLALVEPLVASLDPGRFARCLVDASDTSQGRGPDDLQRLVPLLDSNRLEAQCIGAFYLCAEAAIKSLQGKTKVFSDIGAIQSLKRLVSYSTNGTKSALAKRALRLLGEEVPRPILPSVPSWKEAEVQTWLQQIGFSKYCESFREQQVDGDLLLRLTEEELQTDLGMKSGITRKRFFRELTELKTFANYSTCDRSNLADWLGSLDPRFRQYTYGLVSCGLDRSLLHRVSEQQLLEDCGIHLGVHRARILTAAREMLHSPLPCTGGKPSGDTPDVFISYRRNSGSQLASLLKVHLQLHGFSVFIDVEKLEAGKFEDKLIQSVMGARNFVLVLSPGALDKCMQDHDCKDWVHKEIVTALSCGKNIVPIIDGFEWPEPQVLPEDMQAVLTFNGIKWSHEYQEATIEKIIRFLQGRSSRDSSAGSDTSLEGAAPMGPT

[17] = biological target: Mitogen-activated protein kinase 7 (Homo sapiens) (UniProt Q13164); assay: ERK5 transactivation activators in reporter cells, primary screen, cell-based, HTS (AID 1508626;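 active means luciferase signal above three times the same-plate solvent-only control wells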;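 further: luciferase driven by Gal4-ERK5 fusion binding five Gal4 sites before minimal TATA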); conditions: HeLa Gal4-ERK5 transactivation, 18 h, at 5 µM, stronger effect = higher value
Sequence of Mitogen-activated protein kinase 7 (Homo sapiens) (Q13164 whole entry, looked up, the tested form may be a part): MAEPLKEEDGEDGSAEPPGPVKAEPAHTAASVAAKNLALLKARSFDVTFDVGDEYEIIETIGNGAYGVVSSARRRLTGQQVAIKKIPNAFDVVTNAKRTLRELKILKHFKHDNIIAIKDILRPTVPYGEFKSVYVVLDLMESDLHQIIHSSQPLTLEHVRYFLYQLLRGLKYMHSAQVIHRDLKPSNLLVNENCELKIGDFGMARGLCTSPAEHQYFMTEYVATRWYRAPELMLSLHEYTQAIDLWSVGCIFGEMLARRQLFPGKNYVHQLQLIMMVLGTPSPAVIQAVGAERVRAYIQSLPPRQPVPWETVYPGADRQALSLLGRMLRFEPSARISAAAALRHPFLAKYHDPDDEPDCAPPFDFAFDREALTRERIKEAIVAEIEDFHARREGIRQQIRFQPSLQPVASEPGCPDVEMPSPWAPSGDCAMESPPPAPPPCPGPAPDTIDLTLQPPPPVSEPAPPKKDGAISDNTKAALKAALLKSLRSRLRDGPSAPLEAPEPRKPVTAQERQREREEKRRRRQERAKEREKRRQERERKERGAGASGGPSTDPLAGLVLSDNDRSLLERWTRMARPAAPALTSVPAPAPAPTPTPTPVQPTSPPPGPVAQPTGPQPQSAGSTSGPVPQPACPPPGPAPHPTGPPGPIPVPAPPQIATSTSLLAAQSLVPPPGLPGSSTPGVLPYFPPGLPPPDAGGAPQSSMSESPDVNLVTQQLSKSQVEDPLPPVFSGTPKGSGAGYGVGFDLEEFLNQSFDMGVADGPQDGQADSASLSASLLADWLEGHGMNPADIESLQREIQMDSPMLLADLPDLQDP

[18] = measured here: epithelial PC-3E GFP cell survival
[19] = measured here: mesenchymal TEM4-18 mCherry cell survival
[20] = measured here: relative caspase fold change +Dox/-Dox
[21] = measured here: total cells with miR-34 induction, stronger effect = lower value
[22] = measured here: total cells without miR-34 induction
[23] = MELAS cybrid survival, CellTiter-Glo 48 h, stronger effect = higher value
[24] = Rieske KO mouse fibroblast survival, CellTiter-Glo 72 h

CC(C)[N+](C)(CCC(C(N)=O)(c1ccccc1)c1ccccc1)C(C)C
survival [1]: 6.08 (inactive)
parasite load remaining [2]: 94.4% (inactive) and 83.4% (inactive) and 60% (inactive)
viability [2]: 100% and 76.1% and 93.6%
nuclear beta-catenin stimulation ([3]; at 10 µM): 0.4% (inactive)
nuclear beta-catenin stimulation ([3]; stimulation, at 2 µM): -0.3%
insulin secretion stimulation [4]: -0.4% (inactive)
viability decrease [5]: -32.8% (inactive)
tube area decrease [6]: -3.8% (inactive)
GLP1 secretion stimulation [7]: -1.4% (inactive)
inhibition of viability [8]: -3.83% (inactive)
viability decrease (inhibition) [9]: 22% (inactive)
viability decrease (inhibition) [10]: -1.8% (inactive)
inhibition [11]: -13.2% (inactive)
red/green cell ratio (normalised) [12]: 0.98 (inactive)
normalised cell number [12, 18]: 1.19
normalised cell number [12, 19]: 1.17
activity remaining [13]: 119% (inactive)
fold change ([14]; stronger effect = lower value): 0.953 (inactive) and 0.875 (inactive)
fold change [14, 20]: 1.13 and 0.654
cell count [14, 21]: 8490 and 10700
cell count [14, 22]: 8910 and 12200
z-score [15, 23]: -0.488 (inactive)
z-score [15, 24]: -0.766
remaining NAD [16]: 10 nM (inactive)
luciferase signal [17]: 76 AU (inactive)

CNC(C)(C)Cc1ccccc1
survival [1]: 4.83 (inactive)
parasite load remaining [2]: 104% (inactive) and 157% (inactive) and 55.8% (inactive)
viability [2]: 104% and 88.4% and 81%
nuclear beta-catenin stimulation ([3]; at 10 µM): -2.4% (inactive)
nuclear beta-catenin stimulation ([3]; stimulation, at 2 µM): 0.7%
insulin secretion stimulation [4]: 2.7% (inactive)
viability decrease [5]: -16.7% (inactive)
tube area decrease [6]: -0.3% (inactive)
GLP1 secretion stimulation [7]: 1.1% (inactive)
inhibition of viability [8]: 0.43% (inactive)
viability decrease (inhibition) [9]: 15.4% (inactive)
viability decrease (inhibition) [10]: -5.3% (inactive)
inhibition [11]: -16.6% (inactive)
red/green cell ratio (normalised) [12]: 1.08 (inactive)
normalised cell number [12, 18]: 0.92
normalised cell number [12, 19]: 1
activity remaining [13]: 99.6% (inactive)
fold change ([14]; stronger effect = lower value): 0.876 (inactive) and 0.893 (inactive)
fold change [14, 20]: 1.32 and 3.57
cell count [14, 21]: 7450 and 10900
cell count [14, 22]: 8510 and 12200
z-score [15, 23]: -0.189 (inactive)
z-score [15, 24]: -0.596
remaining NAD [16]: 10 nM (inactive)
luciferase signal [17]: 56 AU (inactive)

Cc1ccc(N=CN(C)C=Nc2ccc(C)cc2C)c(C)c1
parasite load remaining [2]: 103% (inactive) and 56.6% (inactive)
viability [2]: 84.4% and 95.1%
nuclear beta-catenin stimulation ([3]; at 10 µM): 0.6% (inactive)
nuclear beta-catenin stimulation ([3]; stimulation, at 2 µM): 2.7%
insulin secretion stimulation [4]: 1.3% (inactive)
viability decrease [5]: 15.1% (inactive)
tube area decrease [6]: -4.8% (inactive)
GLP1 secretion stimulation [7]: -3.1% (inactive)
inhibition of viability [8]: 2.47% (inactive)
viability decrease (inhibition) [9]: -61.8% (inactive)
viability decrease (inhibition) [10]: -5.9% (inactive)
inhibition [11]: 17.7% (inactive)
red/green cell ratio (normalised) [12]: 1.11 (inactive)
normalised cell number [12, 18]: 1.13
normalised cell number [12, 19]: 1.26
activity remaining [13]: 119% (inactive)
fold change ([14]; stronger effect = lower value): 0.87 (inactive)
fold change [14, 20]: 1.15
cell count [14, 21]: 11000
cell count [14, 22]: 12600
remaining NAD [16]: 10 nM (inactive)
luciferase signal [17]: 32 AU (inactive)

Clc1ccc(C(OCCN2CCCCC2)c2ccccc2)cc1 (configuration not stated)
survival [1]: 3.58 (inactive)
parasite load remaining [2]: 32.6% (inactive) and 77.7% (inactive)
viability [2]: 91.9% and 79.6%
nuclear beta-catenin stimulation ([3]; at 10 µM): 3.4% (inactive)
nuclear beta-catenin stimulation ([3]; stimulation, at 2 µM): 2.6%
insulin secretion stimulation [4]: 11.4% (inactive)
viability decrease [5]: -162% (inactive)
tube area decrease [6]: 4.5% (inactive)
GLP1 secretion stimulation [7]: 7.9% (inactive)
inhibition of viability [8]: 25.5% (inactive)
viability decrease (inhibition) [9]: 72.3% (active)
viability decrease (inhibition) [10]: 26.4% (inactive)
inhibition [11]: 14.2% (inactive)
red/green cell ratio (normalised) [12]: 0.83 (inactive)
normalised cell number [12, 18]: 1.02
normalised cell number [12, 19]: 0.85
activity remaining [13]: 103% (inactive)
fold change ([14]; stronger effect = lower value): 0.822 (inactive)
fold change [14, 20]: 1.27
cell count [14, 21]: 7820
cell count [14, 22]: 9510
z-score [15, 23]: -1.82 (inactive)
z-score [15, 24]: -0.41
remaining NAD [16]: 10 nM (inactive)
luciferase signal [17]: 180 AU (active)

Source: PubChem BioAssay
